Bioassay records: PubChem BioAssay, The Scripps Research Institute Molecular Screening Center
FBW7 act – FBW7 E3 ligase activators, primary screen, biochemical, AlphaScreen, human; F-box/WD repeat-containing protein 7 (Homo sapiens), Q969H0; AlphaScreen FBW7–phospho-cyclin E peptide binding, activator screen; normalized activity (activation), % at 26.1 µM; actives 0.13% (n = 650,000); AID 1259310, 2017; in the data active = normalized activity above about 1.9%;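 also: purified mutant Fbw7 with reduced substrate affinity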
GPR151 activ – activators of human GPR151, primary screen, cell-based, PathHunter beta-arrestin, luminescence; G-protein coupled receptor 151 (Homo sapiens), Q8TDV0; PathHunter beta-arrestin GPR151 cells; activation, % at 11.2 µM; actives 1% (n = 650,000); in the data active = activation above about 4.9%
Target sequence (Q8TDV0 whole entry, looked up): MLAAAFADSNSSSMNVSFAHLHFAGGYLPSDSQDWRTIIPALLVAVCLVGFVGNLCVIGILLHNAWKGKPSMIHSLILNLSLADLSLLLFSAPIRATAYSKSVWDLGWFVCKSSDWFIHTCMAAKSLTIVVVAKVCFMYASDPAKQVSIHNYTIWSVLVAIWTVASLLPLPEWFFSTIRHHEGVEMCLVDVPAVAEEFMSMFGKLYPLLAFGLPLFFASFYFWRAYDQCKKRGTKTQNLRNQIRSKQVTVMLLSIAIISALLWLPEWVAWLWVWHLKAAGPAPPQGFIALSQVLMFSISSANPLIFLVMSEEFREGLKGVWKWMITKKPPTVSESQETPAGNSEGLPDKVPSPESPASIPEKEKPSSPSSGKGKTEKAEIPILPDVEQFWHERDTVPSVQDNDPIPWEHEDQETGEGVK
TEAD-YAP block – TEAD-YAP interaction inhibition, primary screen, TEAD-YAP interaction inhibitor project, luminescence, HEK-TIYL cells. actives 1.4% (n = 640,000). inhibition, % at 9.12 µM. TEAD-Gal4/YAP UAS-luciferase luminescence; in the data active = inhibition above about 32%
MITF inh – MITF inhibitors, primary screen, biochemical, AlphaScreen, human; AlphaScreen MITF homodimerization, bead proximity signal; actives 0.91% (n = 650,000); Microphthalmia-associated transcription factor (Homo sapiens), O75030; inhibition, % at 2.6 µM; in the data active = inhibition above about 50%
GPR151 conf act – GPR151 activators, triplicate retest, confirmation, cell-based, PathHunter beta-arrestin, luminescence | 6,700 tested, under 10 active | shares compounds with GPR151 activ | activation, % at 11.2 µM | GPR151 PathHunter beta-arrestin cells, 90 min; % of EA-reagent control over plate median;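 active = mean percent activation across replicates above the confirmation screen cutoff of 4.91%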
GPR119 counter – GPR119 activators in beta-arrestin cells, counter-screen for GPR151 activator project, cell-based, PathHunter beta-arrestin, luminescence, triplicate; shares compounds with GPR151 activ; 90 min; 0 = compound-well median, 100 = enzyme-acceptor control; activation, % at 11.2 µM; actives 0.3% (n = 6,700);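 active = mean percent activation in the counterscreen above 29.09%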;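 also: counterscreen on off-target GPR119 to flag nonselective hits from the GPR151 activator screen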
A number is an active result; - = inactive; . = not tested or not shown. This is a sample that favours compounds with a hit; in the whole collection about 3.4% have one here.

SMILES	FBW7 act	GPR151 activ	TEAD-YAP block	MITF inh	GPR151 conf act	GPR119 counter
CC(=O)Nc1cccc(OCC(=O)Nc2ccc(C)cc2)c1	-	-	-	-	.	.
O=C(Oc1cccc(NC(=O)c2ccco2)c1)c1cccc(S(=O)(=O)N2CCOCC2)c1	-	-	-	-	.	.
Cc1ccccc1-c1nnc2n1N=C(c1ccc(Cl)cc1)CS2	-	6.6	-	-	-	-
Clc1ncnc2c1oc1ccccc12	-	9.1	-	-	-	-
Fc1cccc(-c2cnc3c(Nc4ccc5[nH]ccc5c4)nccn23)c1	-	-	-	-	.	.
CC(=O)Nc1ccc(Nc2ncnc3nc(-c4ccc(N5CCOCC5)nc4)[nH]c23)cc1	-	-	-	-	.	.
CN(C1CCCCC1)S(=O)(=O)c1ccc(NC(=O)c2ccc(F)cc2)cc1	-	-	-	-	.	.
COc1ccc(CN2CCN(Cc3ccc(OC)c(OC)c3OC)CC2)cc1OC	-	5.9	-	-	-	-
Cc1ccc(-c2cc(C(F)(F)F)n3nc(C(=O)N(C)C4CCCCC4)cc3n2)cc1	-	-	-	-	.	.
Cc1cnc(C(=O)OCC(=O)c2cc(C)n(CCc3ccc(F)cc3)c2C)cn1	-	8.1	-	-	-	-
Cc1ccc2c(c1)-c1c(cnn1CC(=O)NCCN(C)C)CO2	-	10.6	-	-	-	-
COc1cccc(NC(=O)C2CCCN2S(=O)(=O)c2cccc3cccnc23)c1 (stereo unspecified)	-	7.3	-	-	-	-
CC(=O)Oc1c(Br)cc(Cl)cc1C(=O)Nc1ccc(C)c(Br)c1	-	-	-	-	.	.
CC(C)(C)c1ccc(OCC(N)=O)c(Br)c1	-	5.9	-	-	-	-
O=C(O)c1ccc(-c2nc3ccccc3s2)s1	-	-	-	-	.	.
COc1cccc(CN2CCN(C3CCCC3)C(CCO)C2)c1OC (stereo unspecified)	-	-	-	-	.	.
O=C(Nc1ccc([N+](=O)[O-])cc1Cl)c1cc2nc(-c3ccc(Br)cc3)cc(C(F)(F)F)n2n1	-	-	-	-	.	.
O=C1CC(N2CCCC2)C(=O)N1c1ccc(Cl)cc1 (stereo unspecified)	-	-	-	-	.	.
O=C(CCN1C(=O)C2C3C=CC(C3)C2C1=O)N1CCN(c2ccccc2F)CC1 (stereo unspecified)	-	5.1	-	-	-	-
COc1ccc(CN(C)C(=O)CCC2(Cc3ccc(C)cc3)CCC(=O)N2)cc1OC (stereo unspecified)	-	-	-	-	.	.
COc1ccc(/C(C)=N\NC(=O)COc2ccc(C)cc2[N+](=O)[O-])cc1OC	-	7.4	-	-	-	-
O=C(C1CCCCC1)N1CCc2nc3ccccn3c(=O)c2C1	-	-	-	-	.	.
CCCCC1=NN2C(=N)/C(=C/c3ccc(OCCOc4ccccc4Cl)c(OC)c3)C(=O)N=C2S1	-	-	-	-	.	.
CCOC(=O)CN1C(=O)C2(OCCCO2)c2cc(C)ccc21	-	5.7	-	-	-	-
Cc1sc2nc(CSc3nnc(-c4cccnc4)n3N)[nH]c(=O)c2c1C	-	-	-	-	.	.
SMILES	FBW7 act	GPR151 activ	TEAD-YAP block	MITF inh	GPR151 conf act	GPR119 counter
COc1cccc(-c2cc(C(=O)Nc3cc(C)nn3-c3ccccc3)no2)c1	-	-	-	-	.	.
COC(=O)c1c(NC(=O)CCCOc2ccc(C(C)(C)C)cc2)sc2c1CCC2	-	-	-	-	.	.
CCC(C)NC(=O)CN(c1cccc(C(F)(F)F)c1)S(C)(=O)=O (stereo unspecified)	-	-	-	-	.	.
Cc1ccc(S(=O)(=O)Nc2ccc3c(c2)C(=O)NC3=O)c(C)c1	-	-	-	-	.	.
COC(=O)CSc1nnc(CNC(=O)c2cccc(C)c2)n1C	-	-	-	-	.	.
CC(C)NC(=O)CCc1nnc2n(Cc3ccc(F)cc3)c(=O)c3ccccc3n12	-	8.0	-	-	-	-
Cn1cccc1CN1CC[C@H]2[C@H](CCC(=O)N2Cc2ccc(F)cc2)C1	-	-	-	-	.	.
COc1ccc(NC(=O)C2C3CCC(C3=C(C)C)C2C(=O)O)cc1 (stereo unspecified)	-	5.5	-	-	-	-
CC(=O)c1nc2ccccc2n1S(=O)(=O)c1ccc(Cl)cc1	-	5.2	-	-	-	-
Cc1nc2c(C(=O)NC3CCCC(C)C3C)cnn2c(C)c1Cc1cccc(Cl)c1 (stereo unspecified)	-	6.5	-	-	-	-
CC12C=CC(CO)(O1)C1C(=O)N(c3ccc([N+](=O)[O-])cc3)C(=O)C12 (stereo unspecified)	-	-	-	-	.	.
Cc1cc(N2C(=O)C3C4CC(c5ccccc5)C(C4)C3C2=O)no1 (stereo unspecified)	-	11	-	-	-	-
COc1ccc(CN2CCN(C/C=C/c3ccccc3)CC2)c(O)c1	-	-	-	-	.	.
COc1ccccc1N1C(=O)NC(=O)/C(=C/c2ccccc2)C1=O	-	-	-	-	.	.
CCC1C(=O)NCCN1Cc1ccc2c(c1)CN(Cc1cccc(C)n1)CCO2 (stereo unspecified)	-	5.4	-	-	-	-
CC1CCN(S(=O)(=O)c2coc(C(N)=O)c2)CC1	-	10.0	-	-	-	-
COc1ccc(NC(=O)CCNc2c(N3CCCC3)c(=O)c2=O)cc1	-	6.1	-	-	-	-
COc1ccc(S(=O)(=O)N2N=C(C)Oc3ccccc3C2=O)cc1	-	5.2	44	-	-	-
CC(=O)Nc1cccc(NC(=O)CCCc2ccccc2)c1	-	-	-	-	.	.
CCN1/C(=C/c2ccc3cc(OC)ccc3[n+]2CC)Sc2ccc(C3CCCCC3)cc21	-	9.3	88	-	-	-
Cc1cc(N2CCCC2)c(C)cc1C=O	-	-	-	-	.	.
COc1ccc(CNc2c(C)c(C)nc3ncnn23)cc1	-	-	-	-	.	.
CCCCOc1ccc(NC(=O)C(=O)NC(C)C)cc1	-	5.6	-	-	-	-
C/C(=N\NC(=O)COc1ccccc1[N+](=O)[O-])c1ccc(Cl)cc1	-	7.1	-	-	-	-
COc1ccc(-c2[nH]nc3c2C(c2c[nH]c4ccccc24)C(C#N)=C(N)O3)cc1OC (stereo unspecified)	-	6.4	-	-	-	-
SMILES	FBW7 act	GPR151 activ	TEAD-YAP block	MITF inh	GPR151 conf act	GPR119 counter
Cc1c(Cl)cccc1NC(=O)CC(NCc1cccnc1)C(=O)O (stereo unspecified)	-	-	-	-	.	.
COc1ccc(/C(C)=N/NC(=O)c2cccc(F)c2)cc1OC	-	-	-	-	.	.
COC(=O)C1=C(C)NC(=O)C1(NC(=O)c1ccc(OC)c(OC)c1)C(F)(F)F (stereo unspecified)	-	13	-	-	-	-
COc1ccc2c(c1)[C@@H]1C=CC[C@@H]1[C@H](c1ccc(C(=O)O)cc1)N2	-	-	-	-	.	.
CSc1ncc(CN2CCN(CC(C)(C)C)C(CCO)C2)cn1 (stereo unspecified)	-	5.8	-	-	-	-
COc1cc(C(=O)N2CCCCC2)cc(Cl)c1OC	-	6.8	-	-	-	-
